Screening data deposited in PubChem by National Center for Advancing Translational Sciences (NCATS).
Shown are actives, neighbours in structure and some others; about 1.8% of the full set was active somewhere.
p53ts 39C kill: cytotoxicity in p53ts cells at nonpermissive temperature; H1299-p53A138V viability at 39C, ATP luminescence, 24 h; 1.5% of 130,000 active; Potency, µM (titrated, usually from 46.1 µM), most hits filed as cytotoxic; AID 902; further: nearly all actives have a fitted effect of over 55% in size
Peg3 imprint: inducers of genomic imprint erasure in mouse ES cells; mouse ES Peg3-LacZ reporter, beta-gal luminescence, 40 h; Potency, µM (highest dose often 60.7 µM), most hits filed as activators; 0.02% of 110,000 active; AID 1948
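Imprint erasure is scored as LacZ activity from the silenced maternal Peg3 allele in feeder-free female ES cells cultured 40 h with LIF. Luminescence is normalized to in-plate negative controls and fitted to the Hill equation.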
p53ts 32C tox: cytotoxicity in p53ts cells at permissive temperature; 0.93% of 130,000 active; Potency, µM (doses to about 46.1 µM), hits mostly cytotoxic; H1299-p53A138V at 32C, ATP luminescence viability, 24 h; further: nearly all actives have a fitted effect of over 55% in size
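ATP-content luminescence (ATPlite) read-out after 24 h compound exposure at 32C in H1299-p53A138V cells (600/well). Tested up to 46 uM. Normalized to DMSO (0%) and 100 uM tamoxifen (100% killing); Hill-fit AC50.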
IkB signaling: suppresses IkB signaling in ABC-DLBCL reporter cells; ABC-DLBCL IkBa-CBG/CBR dual luciferase ratio, 4 h; response scale: scaled: untreated 0%, proteasome inhibitor 100%; Potency, µM (top dose mostly 57.1 µM); 0.04% of 110,000 active; active means well fitted curve in the direction sought with a large enough effect in the signal ratio, not every such curve was filed as active; inconclusive means small, poorly fitted or top-dose-only effect, or a change in a side signal; the % refers to the signal ratio;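 further: the direction sought is a rising ratio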
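Curves were fitted separately to fusion (green), unfused (red) and ratio luminescence, then classed by r2, magnitude and activity. Cells: OCI-Ly3, 4 h compound plus doxycycline at 37C; 10 uM MG-132 defined full response.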
Hits are given with their value; – = inactive; ? = inconclusive; · = not tested or not shown; [ ] = remark or other dose. Unless noted, the call rests on the fitted dose curve; in most records, active means well fitted curve in the direction sought with a large enough effect; inconclusive means small, poorly fitted or top-dose-only effect, or another doubt; inactive means no such curve, though single readings can be large; an effect the other way counts as inactive or inconclusive.

SMILES	p53ts 39C kill	Peg3 imprint	p53ts 32C tox	IkB signaling
CCOC(=O)c1c(N)sc(C(=O)Nc2ccc3c(c2)OCO3)c1C	2.51µM	–	3.98µM	?
CCOc1ccccc1NC(=O)c1c(NC(=O)c2cccc(C)c2)sc2c1CCCC2	–	–[10.9 µM]	–	–
CCCCN(C(=O)NC(=O)Nc1nc2ccc(OC)cc2s1)S(C)(=O)=O	?	–	13µM	–
COc1ccc(CNC(=O)c2nc(SCc3ccc(C)cc3)ncc2Cl)cc1	–	–[10.9 µM]	–	–
Cc1ccc(C(O)c2nc3ccccc3n2C(C)C)cc1 (stereo not given)	–	–	–	–
COc1cccc(-c2nnc(-c3ccc(C(F)(F)F)cc3)o2)c1	–	·	–	·
O=C(Cn1c(=O)n(Cc2ccccc2)c(=O)c2sc3ccccc3c21)Nc1ccc(F)cc1	10µM	–[10.9 µM]	?	?
CC(C(=O)NCc1cccc(Br)c1)n1ncn2cccc2c1=O (stereo not given)	13µM	–[10.9 µM]	?	?
O=S(=O)(Nc1cccc(-c2ccc(N3CCCC3)nn2)c1)c1ccc(F)cc1F	–	–[10.9 µM]	–	–
CCOC(=O)c1c(C)c(-c2ccccc2)n(CC(=O)NCCc2ccc(C)cc2)c1C	–	–[10.9 µM]	–	–
COc1ccc(-c2cc3nc4n(c(=O)c3s2)CCC4)cc1	5µM	–	5µM	–
COc1ccc(C(=O)Nc2nc3ccccc3[nH]2)cc1OC	?	–	?	?
CCN1CCN(CCCNC(=O)c2cnn(-c3ccc(C)cc3)c2C2CCN(C(=O)OC(C)(C)C)CC2)CC1	–	–[10.9 µM]	–	?
c1ccc2c(c1)-c1nc3ccccc3cc1[C@H]2N1CCOCC1	–[9.22 µM]	–[10.9 µM]	–[9.22 µM]	–[11.4 µM]
O=C(c1cccs1)c1ccc(-c2cccs2)s1	10µM	–	7.94µM	?
COc1ccc(C(=O)Nc2cc(C)on2)cc1	6.3µM	–	7.9µM	–
Cc1ccc(C(=O)CC2(O)C(=O)N(CCc3ccccc3)c3ccc(Br)cc32)o1 (stereo not given)	–	–	–	?
CCCN(CCC)CC(O)Cn1cc(/C=C/C(=O)c2ccc(C)cc2)c2ccccc21 (stereo not given)	13µM	–[10.9 µM]	?	?
CCOc1ccc(OCC)c(NC(=O)c2cc(CN3CCOCC3)on2)c1	–	–[10.9 µM]	–	–
Cc1ccccc1Nc1nn2c(=O)c3ccc(C(=O)NCc4ccccc4)cc3nc2s1	–	–[10.9 µM]	–	–
CCCCN(C)S(=O)(=O)c1ccc(C(=O)Nc2nnc(-c3cccs3)o2)cc1	7.9µM	–	–	?
C=C(Br)CN(C)CC(=C)Br	–[9.22 µM]	–[10.9 µM]	–[9.22 µM]	–[11.4 µM]
O=C(O)c1cc(-c2ccc3cc4c(cc3c2)OCO4)nc2ccccc12	1.3µM	–[10.9 µM]	1.6µM	–[11.4 µM]
Cc1cccc(C)c1Nc1nc2ccccc2o1	–	–	–	–
CCN(Cc1ccccc1)C(=O)c1cc2ccc3cccnc3c2[nH]1	32µM	–[10.9 µM]	?	?
SMILES	p53ts 39C kill	Peg3 imprint	p53ts 32C tox	IkB signaling
Oc1c(CN2CCN(c3ccccc3)CC2)cc(Br)c2cccnc12	?	–[10.9 µM]	–[9.22 µM]	–[11.4 µM]
COc1cccc2sc(Nc3nnc(-c4ccccc4Cl)o3)nc12	12.6µM	–	?	?
CCCCCCn1c(CN2CCC(C)CC2)nc2c1c(=O)n(C)c(=O)n2C	–	–	–	–
CN=c1scc(C)n1/N=C/c1ccc(O)cc1O	5µM	–	5µM	?
O=C1/C(=C/Nc2ccc3c(c2)OCO3)CCc2ccccc21	6.31µM	–	3.98µM	?
Cc1nnc(SCc2cnc(-c3ccc(C(C)C)cc3)s2)n1C	2µM	–	1.6µM	–
c1ccc2c(c1)Cn1nnnc1-2	–	–	–	–
CCOC(=O)c1ccc2nc(NC(=O)c3ccco3)sc2c1	?	–	?	?
O=C(Nc1ccccc1-c1nc2ccccc2o1)c1ccc2c(c1)OCCO2	–	–	–	–
OCc1cc(C(O)CNCCCCCCOCCCCc2ccccc2)ccc1O (stereo not given)	12.6µM	–	?	·
CN1[C@H]2CC(OC(=O)[C@H](CO)c3ccccc3)C[C@H]1[C@H]1O[C@H]12 (stereo not given in full)	·	–	·	–
COc1ccc(C2CC(=O)c3c(C)nc(N4CCN(C=O)CC4)nc3C2)c(OC)c1 (stereo not given)	–	–[10.9 µM]	–	–
CC(C)S(=O)(=O)c1oc(-c2ccc(F)cc2)nc1S(=O)(=O)c1ccccc1	0.79µM	–[10.9 µM]	4µM	?
CC(C)c1ccc(C2c3c(-c4ccccc4O)n[nH]c3C(=O)N2CCc2ccccc2)cc1 (stereo not given)	25.1µM	–[10.9 µM]	–	?
O=C(Nc1ccc2c(c1)OCCO2)c1cncc(Br)c1	10µM	–	10µM	–
CCOc1ccccc1NC(=O)c1sc2nc(-c3ccc(OC)cc3)ccc2c1N	4µM	–[10.9 µM]	6.3µM	–
COc1ccccc1-c1nnc(NC(=O)c2ccc(S(=O)(=O)N(C)C)cc2)o1	?	–	–	–
CC(C)c1ccc(NC(=O)c2csnn2)cc1	15.8µM	–	12.6µM	–
Cc1oc2ccc(O)c(CN3CCCC3)c2c1C(=O)Nc1ccccc1	–	–[10.9 µM]	–	–
CCN1CCN(c2cc(C)c3cc(NC(=O)/C=C/c4cccc(Cl)c4)ccc3n2)CC1	3.2µM	–[10.9 µM]	?	?
c1cc2c(cc1C(N1CCNCC1)N1CCNCC1)OCO2	–[9.22 µM]	–[10.9 µM]	–[9.22 µM]	–[11.4 µM]
Cc1ccc(C)c(NC(=O)CSc2nnc3[nH]c(=O)cc(-c4ccccc4)n23)c1	1.26µM	–[10.9 µM]	?	?
COC(=O)c1ccc(CSc2nnc3ccc4ccccc4n23)cc1	–	–[10.9 µM]	–	?
CCCC(=O)N1CCc2cc(-c3nc(N)sc3C)ccc21	–	–	–	–
N=c1n(CCN2CCCCC2)c2ccccc2n1CC(O)COc1ccc(Cl)cc1Cl (stereo not given)	3.2µM	–[10.9 µM]	22µM	?
SMILES	p53ts 39C kill	Peg3 imprint	p53ts 32C tox	IkB signaling
Cc1ccc(O)c(NC(=O)CCS(=O)(=O)c2nc(-c3cccs3)cc(C(F)(F)F)n2)c1	?	–[10.9 µM]	?	?
C[C@@]12CC[C@@H]3[C@H](CCC4=CC(=O)CC[C@]43C)[C@@H]1CC[C@@H]2C(=O)COS(=O)(=O)c1ccc(Br)cc1	–[9.22 µM]	–[10.9 µM]	–[9.22 µM]	–[11.4 µM]
COc1ccc(-c2nc3cnc(N4CCNCC4)nc3n(Cc3cccc(OC)c3)c2=O)cc1	?	·	–	–[11.4 µM]
Cc1ccc(-c2cc(-c3ccccc3)no2)c(O)c1	5.01µM	·	·	·
CCN1CCN(CCC(=O)Nc2ccccc2OC)CC1	–	–	–	–
O[C@@H](COc1ccc(Cl)cc1Cl)CN1CCCC1	–[9.22 µM]	–[10.9 µM]	–[9.22 µM]	–[11.4 µM]
C#CCn1c(=NC(=O)c2ccc3c(c2)OCCO3)sc2cc(OC)c(OC)cc21	–	–[10.9 µM]	–	?
Cc1ccc2cc3cc(C(=O)N4CCCCC4C)oc3nc2c1 (stereo not given)	?	–	13µM	–
CCN1CCN(c2cc(C)c3cc(NC(=O)c4cnccn4)ccc3n2)CC1	–	–	–	–
CCCCCCCCCCCCC[N+](C)(C)Cc1ccccc1	12.6µM	–	15.8µM	·
CCCCNC(=O)CSc1nnc(C)c2c(C)n(-c3ccccc3)nc12	16µM	–[10.9 µM]	–	?
Cc1ccc(C)c(-c2nc3ccc(N)cc3[nH]2)c1	–	–	–	?
